Columns and labels:
Assay in all cases: DAPPL (digital affinity profiling via proximity ligation, sequencing); 10 mM Tris-HCl pH 7.5, 50 mM NaCl, 1 mM DTT, 4% glycerol, room temperature, 30 min; GST-TFs on glutathione beads, 16-mer random dsDNA library, 0.1% formaldehyde crosslink after washing; high values mean tight binding
FEV = molecular target: T1, FEV (Homo sapiens, UniProt Q99581 1-238); settings: protein: recombinant; tags: N-terminal GST; dsDNA, one strand shown
T1 sequence: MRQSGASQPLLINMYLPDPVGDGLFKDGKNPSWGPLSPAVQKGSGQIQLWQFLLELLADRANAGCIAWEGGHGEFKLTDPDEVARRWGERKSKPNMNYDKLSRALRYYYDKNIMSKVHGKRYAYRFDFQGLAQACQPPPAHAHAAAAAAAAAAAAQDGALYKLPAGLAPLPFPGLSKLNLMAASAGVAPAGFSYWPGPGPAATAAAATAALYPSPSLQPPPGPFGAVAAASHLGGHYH
Outline: (§1)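 Yeast served to express human transcription factors as GST fusions, which were then captured on glutathione beads and labelled with DNA barcodes. Pooled with a tag-only sample, they were incubated with 200 nmole of a 16-mer random double-stranded DNA library for 30 min at room temperature in Tris/NaCl/DTT/glycerol buffer, washed, crosslinked with 0.1% formaldehyde, ligated by proximity, amplified by PCR and sequenced. Dividing each hexamer's read frequency for a factor by its frequency for the tag-only sample gives the binding signal.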

ETV5 = ETV5 (Homo sapiens, UniProt P41161 1-510); settings: protein: recombinant; tags: N-terminal GST; dsDNA, one strand shown
Sequence of ETV5 (P41161 whole entry): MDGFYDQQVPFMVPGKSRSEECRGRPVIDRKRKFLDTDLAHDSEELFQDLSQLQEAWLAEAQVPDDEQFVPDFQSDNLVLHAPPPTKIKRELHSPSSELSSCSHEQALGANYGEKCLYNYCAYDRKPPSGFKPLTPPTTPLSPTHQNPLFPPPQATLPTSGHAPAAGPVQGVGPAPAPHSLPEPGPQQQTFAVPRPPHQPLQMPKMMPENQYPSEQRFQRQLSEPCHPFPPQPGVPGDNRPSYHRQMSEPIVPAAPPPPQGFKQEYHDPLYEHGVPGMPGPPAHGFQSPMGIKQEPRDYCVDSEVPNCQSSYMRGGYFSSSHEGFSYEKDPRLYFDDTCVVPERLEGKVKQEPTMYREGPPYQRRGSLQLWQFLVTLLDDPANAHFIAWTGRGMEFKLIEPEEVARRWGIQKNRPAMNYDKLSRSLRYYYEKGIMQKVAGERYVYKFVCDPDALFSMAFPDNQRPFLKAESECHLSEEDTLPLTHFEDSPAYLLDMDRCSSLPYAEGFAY
Outline: as §1

HSF1 = HSF1 (Homo sapiens, UniProt Q00613 1-529); settings: protein: recombinant; tags: N-terminal GST; chain copies: 3; dsDNA, one strand shown
Sequence of HSF1 (Q00613 whole entry): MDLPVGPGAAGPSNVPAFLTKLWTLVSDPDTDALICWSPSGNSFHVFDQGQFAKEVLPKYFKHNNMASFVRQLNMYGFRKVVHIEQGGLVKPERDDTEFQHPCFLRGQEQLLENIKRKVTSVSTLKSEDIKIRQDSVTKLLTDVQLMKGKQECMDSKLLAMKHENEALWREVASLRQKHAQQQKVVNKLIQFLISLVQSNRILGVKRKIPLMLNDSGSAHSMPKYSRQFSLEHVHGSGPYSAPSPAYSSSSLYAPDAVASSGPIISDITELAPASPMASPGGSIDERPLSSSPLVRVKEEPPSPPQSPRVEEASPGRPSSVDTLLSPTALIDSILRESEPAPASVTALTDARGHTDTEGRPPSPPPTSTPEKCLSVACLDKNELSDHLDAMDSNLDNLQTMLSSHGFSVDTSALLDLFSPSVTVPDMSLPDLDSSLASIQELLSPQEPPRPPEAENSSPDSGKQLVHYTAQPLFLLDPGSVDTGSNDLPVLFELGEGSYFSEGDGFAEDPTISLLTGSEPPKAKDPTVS
Outline: as §1

SPIC = molecular target: T2, SPIC (Homo sapiens, UniProt Q8N5J4 1-248); settings: protein: recombinant; tags: N-terminal GST; dsDNA, one strand shown
T2 sequence: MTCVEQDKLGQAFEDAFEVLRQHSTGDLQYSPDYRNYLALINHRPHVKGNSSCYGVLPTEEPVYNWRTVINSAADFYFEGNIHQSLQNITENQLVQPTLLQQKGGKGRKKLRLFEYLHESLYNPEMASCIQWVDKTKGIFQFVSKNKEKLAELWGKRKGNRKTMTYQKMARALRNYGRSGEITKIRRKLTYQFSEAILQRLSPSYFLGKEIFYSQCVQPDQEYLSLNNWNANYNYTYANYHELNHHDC
Outline: as §1

ELF4 = ELF4 (Homo sapiens, UniProt Q99607 1-663); settings: protein: recombinant; tags: N-terminal GST; dsDNA, one strand shown
Sequence of ELF4 (Q99607 whole entry): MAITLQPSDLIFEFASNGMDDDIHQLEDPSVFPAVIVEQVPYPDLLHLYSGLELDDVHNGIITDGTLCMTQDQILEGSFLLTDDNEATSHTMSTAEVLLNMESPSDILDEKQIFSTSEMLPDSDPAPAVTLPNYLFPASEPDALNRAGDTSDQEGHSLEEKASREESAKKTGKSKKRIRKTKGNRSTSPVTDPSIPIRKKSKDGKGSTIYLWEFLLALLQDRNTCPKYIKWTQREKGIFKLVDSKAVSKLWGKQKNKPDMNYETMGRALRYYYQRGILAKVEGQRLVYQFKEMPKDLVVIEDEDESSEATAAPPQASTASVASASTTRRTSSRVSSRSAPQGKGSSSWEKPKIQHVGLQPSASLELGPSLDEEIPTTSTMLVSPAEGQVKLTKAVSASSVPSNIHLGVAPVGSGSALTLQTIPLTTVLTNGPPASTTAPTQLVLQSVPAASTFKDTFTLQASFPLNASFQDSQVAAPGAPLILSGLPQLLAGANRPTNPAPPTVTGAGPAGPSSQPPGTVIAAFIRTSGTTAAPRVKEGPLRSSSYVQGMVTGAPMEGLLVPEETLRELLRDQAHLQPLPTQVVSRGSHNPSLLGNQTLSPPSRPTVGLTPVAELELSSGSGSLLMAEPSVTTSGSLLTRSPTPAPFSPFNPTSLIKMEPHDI
Outline: as §1

ELK4 = molecular target: T3, ELK4 (Homo sapiens, UniProt P28324-2 1-405); settings: protein: recombinant; tags: N-terminal GST; dsDNA, one strand shown
T3 sequence: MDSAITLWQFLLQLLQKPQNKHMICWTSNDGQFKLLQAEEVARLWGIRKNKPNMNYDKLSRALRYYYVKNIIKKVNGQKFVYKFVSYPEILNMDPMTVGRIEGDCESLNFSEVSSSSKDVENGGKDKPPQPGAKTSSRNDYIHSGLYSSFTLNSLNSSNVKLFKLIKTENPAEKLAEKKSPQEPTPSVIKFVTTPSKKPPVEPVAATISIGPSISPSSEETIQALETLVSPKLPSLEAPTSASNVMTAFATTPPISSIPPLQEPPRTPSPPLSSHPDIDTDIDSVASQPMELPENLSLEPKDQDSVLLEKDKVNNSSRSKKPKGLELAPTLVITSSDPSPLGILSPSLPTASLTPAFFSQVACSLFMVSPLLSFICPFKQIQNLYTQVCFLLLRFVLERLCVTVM
Outline: as §1

ETV2 = molecular target: T4, ETV2 (Homo sapiens, UniProt O00321 1-342); settings: protein: recombinant; tags: N-terminal GST; dsDNA, one strand shown
T4 sequence: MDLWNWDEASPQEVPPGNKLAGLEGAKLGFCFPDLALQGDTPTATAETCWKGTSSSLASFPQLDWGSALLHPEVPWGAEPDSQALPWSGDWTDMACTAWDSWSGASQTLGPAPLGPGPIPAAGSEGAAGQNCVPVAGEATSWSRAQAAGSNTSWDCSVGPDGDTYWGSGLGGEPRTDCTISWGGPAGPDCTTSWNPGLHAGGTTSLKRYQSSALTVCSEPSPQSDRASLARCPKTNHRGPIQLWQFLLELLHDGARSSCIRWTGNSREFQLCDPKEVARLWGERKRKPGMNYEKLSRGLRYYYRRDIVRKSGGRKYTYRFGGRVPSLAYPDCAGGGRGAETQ
Outline: as §1

ELF3 = molecular target: T5, ELF3 (Homo sapiens, UniProt P78545 1-371); settings: protein: recombinant; tags: N-terminal GST; dsDNA, one strand shown
T5 sequence: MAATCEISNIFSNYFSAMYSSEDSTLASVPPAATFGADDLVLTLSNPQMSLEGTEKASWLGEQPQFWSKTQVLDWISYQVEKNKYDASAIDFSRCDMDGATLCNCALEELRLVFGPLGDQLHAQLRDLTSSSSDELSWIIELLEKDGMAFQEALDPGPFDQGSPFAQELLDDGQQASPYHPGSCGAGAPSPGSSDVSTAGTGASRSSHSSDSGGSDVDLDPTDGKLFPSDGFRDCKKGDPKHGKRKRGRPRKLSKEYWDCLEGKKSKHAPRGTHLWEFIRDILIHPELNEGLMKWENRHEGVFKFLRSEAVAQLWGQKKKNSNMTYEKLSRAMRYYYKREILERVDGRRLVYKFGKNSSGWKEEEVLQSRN
Outline: as §1

CRX = CRX (Homo sapiens, UniProt O43186 1-299); settings: protein: recombinant; tags: N-terminal GST; dsDNA, one strand shown
Sequence of CRX (O43186 whole entry): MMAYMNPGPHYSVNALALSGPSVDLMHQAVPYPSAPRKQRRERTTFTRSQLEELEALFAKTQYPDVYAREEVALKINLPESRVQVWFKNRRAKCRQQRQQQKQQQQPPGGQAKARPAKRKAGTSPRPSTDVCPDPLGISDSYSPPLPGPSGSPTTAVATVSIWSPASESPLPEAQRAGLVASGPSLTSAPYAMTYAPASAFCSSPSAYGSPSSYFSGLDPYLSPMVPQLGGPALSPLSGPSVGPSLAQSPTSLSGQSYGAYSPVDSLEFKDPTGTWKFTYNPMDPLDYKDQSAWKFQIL
Outline: as §1

ETV1 = ETV1 (Homo sapiens, UniProt P50549 1-477); settings: protein: recombinant; tags: N-terminal GST; dsDNA, one strand shown
Sequence of ETV1 (P50549 whole entry): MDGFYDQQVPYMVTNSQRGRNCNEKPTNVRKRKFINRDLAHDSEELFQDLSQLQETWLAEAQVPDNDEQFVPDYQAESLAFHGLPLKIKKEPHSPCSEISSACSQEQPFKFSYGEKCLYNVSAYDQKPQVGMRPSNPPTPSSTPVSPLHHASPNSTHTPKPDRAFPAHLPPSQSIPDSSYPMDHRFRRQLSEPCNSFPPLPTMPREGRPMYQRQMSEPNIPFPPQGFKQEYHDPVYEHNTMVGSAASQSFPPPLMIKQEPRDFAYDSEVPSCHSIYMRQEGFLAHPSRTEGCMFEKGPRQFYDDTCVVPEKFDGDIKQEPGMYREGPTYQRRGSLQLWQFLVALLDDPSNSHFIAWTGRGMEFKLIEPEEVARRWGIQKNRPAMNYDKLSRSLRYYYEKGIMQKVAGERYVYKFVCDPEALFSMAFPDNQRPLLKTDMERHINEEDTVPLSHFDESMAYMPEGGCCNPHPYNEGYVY
Outline: as §1

ERF = molecular target: T6, ERF (Homo sapiens, UniProt P50548 1-548); settings: protein: recombinant; tags: N-terminal GST; dsDNA, one strand shown
T6 sequence: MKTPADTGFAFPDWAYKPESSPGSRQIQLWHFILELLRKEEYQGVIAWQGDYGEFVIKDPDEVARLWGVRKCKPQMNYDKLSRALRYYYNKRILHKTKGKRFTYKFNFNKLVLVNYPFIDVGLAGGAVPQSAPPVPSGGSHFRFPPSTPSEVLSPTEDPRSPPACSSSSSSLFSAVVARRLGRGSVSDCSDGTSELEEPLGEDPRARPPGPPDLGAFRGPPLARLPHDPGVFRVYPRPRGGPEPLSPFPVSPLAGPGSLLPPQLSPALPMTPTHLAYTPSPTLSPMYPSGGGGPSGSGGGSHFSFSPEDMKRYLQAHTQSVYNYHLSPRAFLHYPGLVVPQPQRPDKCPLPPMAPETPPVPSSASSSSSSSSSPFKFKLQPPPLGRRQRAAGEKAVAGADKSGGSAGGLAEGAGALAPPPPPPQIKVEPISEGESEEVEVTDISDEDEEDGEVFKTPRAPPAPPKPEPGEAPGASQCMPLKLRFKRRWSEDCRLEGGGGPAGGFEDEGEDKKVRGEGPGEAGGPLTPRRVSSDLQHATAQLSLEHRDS
Outline: as §1

ETV3L = molecular target: T7, ETV3L (Homo sapiens, UniProt Q6ZN32 1-361); settings: protein: recombinant; tags: N-terminal GST; dsDNA, one strand shown
T7 sequence: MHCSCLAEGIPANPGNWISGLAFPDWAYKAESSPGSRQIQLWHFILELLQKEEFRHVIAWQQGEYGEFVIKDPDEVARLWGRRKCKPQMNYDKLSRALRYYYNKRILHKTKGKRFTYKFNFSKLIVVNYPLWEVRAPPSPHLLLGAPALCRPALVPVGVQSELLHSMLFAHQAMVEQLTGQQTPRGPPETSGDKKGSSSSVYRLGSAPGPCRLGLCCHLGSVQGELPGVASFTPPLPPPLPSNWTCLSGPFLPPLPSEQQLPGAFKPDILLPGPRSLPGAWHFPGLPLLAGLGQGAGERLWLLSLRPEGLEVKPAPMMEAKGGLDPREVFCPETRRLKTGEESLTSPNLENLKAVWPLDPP
Outline: as §1

ETS2 = molecular target: T8, ETS2 (Homo sapiens, UniProt P15036 1-469); settings: protein: recombinant; tags: N-terminal GST; dsDNA, one strand shown
T8 sequence: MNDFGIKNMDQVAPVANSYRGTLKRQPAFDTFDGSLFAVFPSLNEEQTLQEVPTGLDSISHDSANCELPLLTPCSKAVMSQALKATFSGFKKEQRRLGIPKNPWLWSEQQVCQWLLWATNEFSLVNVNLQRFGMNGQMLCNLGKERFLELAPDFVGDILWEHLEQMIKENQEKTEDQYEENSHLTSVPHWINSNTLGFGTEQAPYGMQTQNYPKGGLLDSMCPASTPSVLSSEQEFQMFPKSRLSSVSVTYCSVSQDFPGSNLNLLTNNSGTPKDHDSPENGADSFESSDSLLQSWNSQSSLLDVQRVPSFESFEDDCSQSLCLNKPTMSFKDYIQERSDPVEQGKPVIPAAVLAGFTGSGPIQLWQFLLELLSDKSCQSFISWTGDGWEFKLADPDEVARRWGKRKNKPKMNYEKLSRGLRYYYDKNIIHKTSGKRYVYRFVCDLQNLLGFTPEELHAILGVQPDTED
Outline: as §1

SPDEF = molecular target: T9, SPDEF (Homo sapiens, UniProt O95238 1-335); settings: protein: recombinant; tags: N-terminal GST; dsDNA, one strand shown
T9 sequence: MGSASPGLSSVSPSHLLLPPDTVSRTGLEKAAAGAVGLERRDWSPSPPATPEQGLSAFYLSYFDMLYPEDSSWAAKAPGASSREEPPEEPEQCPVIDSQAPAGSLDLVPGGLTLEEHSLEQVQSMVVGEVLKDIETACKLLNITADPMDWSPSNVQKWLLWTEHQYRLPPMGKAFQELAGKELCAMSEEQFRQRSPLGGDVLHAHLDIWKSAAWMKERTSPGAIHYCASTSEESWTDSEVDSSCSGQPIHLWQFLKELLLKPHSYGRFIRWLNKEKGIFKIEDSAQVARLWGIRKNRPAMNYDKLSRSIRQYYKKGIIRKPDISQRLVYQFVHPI
Outline: as §1

ETV7 = molecular target: T10, ETV7 (Homo sapiens, UniProt Q9Y603 1-341); settings: protein: recombinant; tags: N-terminal GST; dsDNA, one strand shown
T10 sequence: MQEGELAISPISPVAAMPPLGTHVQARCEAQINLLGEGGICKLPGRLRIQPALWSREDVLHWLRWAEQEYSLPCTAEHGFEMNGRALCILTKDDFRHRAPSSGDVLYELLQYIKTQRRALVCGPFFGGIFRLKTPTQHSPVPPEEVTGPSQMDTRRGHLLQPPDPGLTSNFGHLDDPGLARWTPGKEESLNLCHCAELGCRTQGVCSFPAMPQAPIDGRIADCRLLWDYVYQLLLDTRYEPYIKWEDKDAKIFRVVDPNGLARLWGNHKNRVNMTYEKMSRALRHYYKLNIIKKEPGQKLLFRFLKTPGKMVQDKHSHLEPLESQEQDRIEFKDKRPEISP
Outline: as §1

ELF5 = molecular target: T11, ELF5 (Homo sapiens, UniProt Q9UKW6-2 1-255); settings: protein: recombinant; tags: N-terminal GST; dsDNA, one strand shown
T11 sequence: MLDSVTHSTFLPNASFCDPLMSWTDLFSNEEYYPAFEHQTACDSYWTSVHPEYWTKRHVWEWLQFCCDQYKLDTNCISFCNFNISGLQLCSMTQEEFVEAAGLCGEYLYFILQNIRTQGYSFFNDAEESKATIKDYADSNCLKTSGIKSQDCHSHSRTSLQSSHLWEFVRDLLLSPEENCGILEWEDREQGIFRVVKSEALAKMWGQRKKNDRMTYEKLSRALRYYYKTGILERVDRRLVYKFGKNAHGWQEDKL
Outline: as §1

ETV6 = ETV6 (Homo sapiens, UniProt P41212 1-452); settings: protein: recombinant; tags: N-terminal GST; dsDNA, one strand shown
Sequence of ETV6 (P41212 whole entry): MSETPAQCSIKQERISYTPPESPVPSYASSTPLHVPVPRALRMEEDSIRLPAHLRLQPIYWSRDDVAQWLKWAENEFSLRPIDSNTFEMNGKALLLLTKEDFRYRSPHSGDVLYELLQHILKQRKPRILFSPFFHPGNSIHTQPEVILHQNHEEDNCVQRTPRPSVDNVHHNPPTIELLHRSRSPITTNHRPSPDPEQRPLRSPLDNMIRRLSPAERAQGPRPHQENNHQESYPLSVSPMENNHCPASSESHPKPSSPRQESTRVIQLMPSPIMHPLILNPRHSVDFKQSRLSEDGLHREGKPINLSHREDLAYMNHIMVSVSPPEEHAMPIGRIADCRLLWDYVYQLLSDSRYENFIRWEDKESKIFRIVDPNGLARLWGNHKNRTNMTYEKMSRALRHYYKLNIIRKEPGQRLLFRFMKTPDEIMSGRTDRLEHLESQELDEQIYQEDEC
Outline: as §1

ETV3 = molecular target: T12, ETV3 (Homo sapiens, UniProt P41162-2 1-143); settings: protein: recombinant; tags: N-terminal GST; dsDNA, one strand shown
T12 sequence: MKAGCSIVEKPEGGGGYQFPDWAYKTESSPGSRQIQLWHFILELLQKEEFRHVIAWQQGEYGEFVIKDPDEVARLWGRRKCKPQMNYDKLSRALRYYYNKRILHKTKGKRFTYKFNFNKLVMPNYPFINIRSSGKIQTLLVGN
Outline: as §1

Sequence	binding signal (FEV)	binding signal (ETV5)	binding signal (HSF1)	binding signal (SPIC)	binding signal (ELF4)	binding signal (ELK4)	binding signal (ETV2)	binding signal (ELF3)	binding signal (CRX)	binding signal (ETV1)	binding signal (ERF)	binding signal (ETV3L)	binding signal (ETS2)	binding signal (SPDEF)	binding signal (ETV7)	binding signal (ELF5)	binding signal (ETV6)	binding signal (ETV3)
CAAATC	1.16 fold enrichment (6-mer frequency, TF over GST control)	1.14 fold enrichment (6-mer frequency, TF over GST control)	1.29 fold enrichment (6-mer frequency, TF over GST control)	1.17 fold enrichment (6-mer frequency, TF over GST control)	1.12 fold enrichment (6-mer frequency, TF over GST control)	1.17 fold enrichment (6-mer frequency, TF over GST control)	1.1 fold enrichment (6-mer frequency, TF over GST control)	1.12 fold enrichment (6-mer frequency, TF over GST control)	1.69 fold enrichment (6-mer frequency, TF over GST control)	1.15 fold enrichment (6-mer frequency, TF over GST control)	1.12 fold enrichment (6-mer frequency, TF over GST control)	1.1 fold enrichment (6-mer frequency, TF over GST control)	1.09 fold enrichment (6-mer frequency, TF over GST control)	1.26 fold enrichment (6-mer frequency, TF over GST control)	1.13 fold enrichment (6-mer frequency, TF over GST control)	1.08 fold enrichment (6-mer frequency, TF over GST control)	1.05 fold enrichment (6-mer frequency, TF over GST control)	–
GCTCAG	1.11 fold enrichment (6-mer frequency, TF over GST control)	1.17 fold enrichment (6-mer frequency, TF over GST control)	1.13 fold enrichment (6-mer frequency, TF over GST control)	1.23 fold enrichment (6-mer frequency, TF over GST control)	1.19 fold enrichment (6-mer frequency, TF over GST control)	1.22 fold enrichment (6-mer frequency, TF over GST control)	1.18 fold enrichment (6-mer frequency, TF over GST control)	1.03 fold enrichment (6-mer frequency, TF over GST control)	1.41 fold enrichment (6-mer frequency, TF over GST control)	1.13 fold enrichment (6-mer frequency, TF over GST control)	1.18 fold enrichment (6-mer frequency, TF over GST control)	1.16 fold enrichment (6-mer frequency, TF over GST control)	1.06 fold enrichment (6-mer frequency, TF over GST control)	1.09 fold enrichment (6-mer frequency, TF over GST control)	–	1.01 fold enrichment (6-mer frequency, TF over GST control)	1.13 fold enrichment (6-mer frequency, TF over GST control)	1.1 fold enrichment (6-mer frequency, TF over GST control)
